± gives the standard deviation.
Legend:
[1] = tested on: MILI (PIWIL2) piRISC loaded with L1MC piRNA (26 nt); experiment: pre-steady-state target cleavage rate (min^-1); guide: L1MC piRNA 5'p-UAACUAAAUACUAUGCAAGCUGUAGG; higher = faster piRNA-guided slicing of the target
In short: (§1)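 Cleave-'n-Seq reactions paired 0.1 nM transcribed, DNA-blocked target RNA library with 1 nM active affinity-purified piRISC holding one synthetic guide, plus or minus 500 nM GTSF1 partner protein, in HEPES–potassium acetate buffer at 33 °C for 0–8 or 0–960 min. After sequencing of uncleaved targets and normalisation to depth and weakly complementary targets, the pre-steady-state cleavage rate was taken from a burst-and-steady-state fit. Three trials were pooled, and k3 was capped at 0.0001 min^-1.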

[2] = tested on: EfPiwi piRISC loaded with L1MC piRNA (26 nt); experiment: pre-steady-state target cleavage rate (min^-1); auxiliary factor: 500 nM Ephydatia muelleri Gtsf1; guide: L1MC piRNA 5'p-UAACUAAAUACUAUGCAAGCUGUAGG; MIWI and MILI are mouse PIWI proteins and EfPiwi is from a freshwater sponge; tags in brackets are library labels; higher = faster piRNA-guided slicing of the target
In short: as §1

[3] = auxiliary factor: 500 nM mouse GTSF1
[4] = auxiliary factor: none (no GTSF1)

Sequence	pre-steady-state target cleavage rate [1, 3]	pre-steady-state target cleavage rate [1, 4]	pre-steady-state target cleavage rate [2]
UCCUGGAUGAGCUGGCAUAGUAUUUAGUUA	0.185 ± 0.016	0.0101 ± 0.0034	0.0103 ± 0.0035
UCCUGCUUCAGCUUGCAAAGUAUUUAGUUA	0.122 ± 0.0063	0.00828 ± 0.0015	0.0683 ± 0.018
UCCUGGAUCAGCUAGCAUAGUAUUAAGUUA	0.247 ± 0.019	0.00556 ± 0.0019	0.00318 ± 0.002
UCCUCCUACAGCUUGCAUAGUAUUUUAGUUA	0.273 ± 0.019	0.0124 ± 0.0038	0.0456 ± 0.014
UCCUGGAUGAGCUAGCAUAGUAUUUAGUAA	0.168 ± 0.021	0.00735 ± 0.0023	0.00419 ± 0.0024
UCCUGGUACAGCUUGCAUCGUAUUUAGUUA	0.0739 ± 0.014	0.00985 ± 0.0037	0.00642 ± 0.0025
UCCUGGAUCAGCUAGCAUAGUAUUUAGUUA	0.236 ± 0.012	0.00845 ± 0.0024	0.0313 ± 0.009
UCCUGCUACAGCUUGCAUAGUAUUUAUGUUA	0.182 ± 0.023	0.00699 ± 0.0022	0.00419 ± 0.0019
UCCUCCUACAGCUUGCAUAGUACUUUAGUUA	0.216 ± 0.017	0.00628 ± 0.0027	0.0115 ± 0.0051
UCCUGGAUCAGCUUGCAUAGUAAUUAGUAA	0.0974 ± 0.021	0.00485 ± 0.0021	0.00487 ± 0.0027
UCCUGGUACAGCUUUCAUAGUAUUUAGUUA	0.22 ± 0.042	0.0103 ± 0.0032	0.00404 ± 0.0023
UCCUGGUACAGCUUGCAUAGUAUAUUAGUUA	0.26 ± 0.039	0.0117 ± 0.0038	0.00489 ± 0.0026
UCCUGCUUCAGCUUGCAUAGUUUUUAGUUA	0.0646 ± 0.011	0.00355 ± 0.0025	0.00715 ± 0.0025
UCCUGGAACAGCUUGUCAUAGUAUUUAGUUA	0.2 ± 0.014	0.00365 ± 0.0033	0.0277 ± 0.0088
UCCUCCUACGAGCUUGCAUAGUAUUUAGUUA	0.163 ± 0.018	0.00585 ± 0.0022	0.0144 ± 0.0051
UCCUCCUACAGCGUUGCAUAGUAUUUAGUUA	0.296 ± 0.021	0.0063 ± 0.0021	0.0299 ± 0.009
UCCUGGAUCAGUUGCAUAGUAUUUAGUUA	0.257 ± 0.016	0.00796 ± 0.002	0.0258 ± 0.0051
UCCUCCUACUGCUUGCAAAGUAUUUAGUUA	0.138 ± 0.011	0.00644 ± 0.0018	0.0558 ± 0.017
UCCUGGAUGUGCUUACAUAGUAUUUAGUUA	0.122 ± 0.015	0.0117 ± 0.0028	0.0113 ± 0.0041
UCCUGGAACAGCUUGCUUAGUAAUUAGUUA	0.213 ± 0.019	0.00562 ± 0.0024	0.00639 ± 0.0027
UCCUGGAUGUGCUUGCAUAGUAAUUAGUUA	0.095 ± 0.013	0.00684 ± 0.0024	0.00847 ± 0.0037
UCCUCCUUCAGCUUGCAUACUAUUUAGUUA	0.0786 ± 0.013	0.00296 ± 0.0027	0.00784 ± 0.0025
UCCUGGAACAAGCUUGCAUAGUAUUUAGUUA	0.224 ± 0.012	0.0116 ± 0.003	0.0156 ± 0.0043
UCCUGGUACCAGCUUGCAUAGUAUUUAGUUA	0.276 ± 0.043	0.00866 ± 0.0047	0.0109 ± 0.0044
UCCUGGAUGAGCUUGCGUAGUAUUUAGUUA	0.119 ± 0.016	0.0108 ± 0.0025	0.00425 ± 0.0038
UCCUGGAUGAGCAUGCAUAGUAUAUAGUUA	0.213 ± 0.022	0.00752 ± 0.0029	0.00333 ± 0.0032

Sequence	pre-steady-state target cleavage rate [1, 3]	pre-steady-state target cleavage rate [1, 4]	pre-steady-state target cleavage rate [2]
UCCUGGUACAGCUUGCACAGUAUUUAGUUA	0.156 ± 0.013	0.0127 ± 0.0032	0.0505 ± 0.015
UCCUCCUACAGGAUGCAUAGUAUUUAGUUA	0.273 ± 0.013	0.00736 ± 0.0024	0.0467 ± 0.011
UCCUGCUACAGCUUGCAUAGUAUUUACGUUA	0.21 ± 0.023	0.00615 ± 0.0025	0.00429 ± 0.002
UCCUCCUACAGCUUAGCAUAGUAUUUAGUUA	0.314 ± 0.017	0.0112 ± 0.0024	0.0919 ± 0.025
UCCUGGUACAGCAAGCAUAGUAUUUAGUUA	0.232 ± 0.018	0.00852 ± 0.0027	0.00653 ± 0.0021
UCCUGGAUCAGCUUCCAAAGUAUUUAGUUA	0.0704 ± 0.0082	0.00341 ± 0.0024	0.00404 ± 0.0027
UCCUGGUUGAGCUUGCAUAGUAUUUAGUAA	0.196 ± 0.022	0.00595 ± 0.0027	0.00604 ± 0.0023
UCCUGGAUCAGCUUGCAUAGUAUUAUAGUUA	0.283 ± 0.022	0.00669 ± 0.0028	0.0796 ± 0.024
UCCUGCUUCACCUUGCAUAGUAUUUAGUUA	0.228 ± 0.027	0.00696 ± 0.0025	0.0076 ± 0.0034
UCCUGGUUCAGCUUGCAUAGUAUUUAGUAA	0.144 ± 0.028	0.00573 ± 0.0029	0.00696 ± 0.0035
UCCUGGAACAGCUGGCAUAGUAUUUAGUUA	0.17 ± 0.012	0.00801 ± 0.003	0.00699 ± 0.0026
UCCUGGAUCAGCUUGCAUAGUAUUUAGAUUA	0.0478 ± 0.011	0.00315 ± 0.0026	0.00483 ± 0.0016
UCCUGCUACAGCUUGACAUAGUAUUUAGUUA	0.226 ± 0.018	0.00448 ± 0.0026	0.00916 ± 0.0026
UCCUCCUACAGGUUGCAUAGUAAUUAGUUA	0.205 ± 0.018	0.00589 ± 0.0017	0.0115 ± 0.0031
UCCUGGAACAGCUUGCAUAGUAUUUACUUA	0.0894 ± 0.017	0.003 ± 0.0029	0.00514 ± 0.0038
UCCUGGUACAGCUUGGAUAGUAUUUAGUUA	0.206 ± 0.024	0.0152 ± 0.0038	0.0049 ± 0.0027
UCCUCCUACAGCUUGGAUAGUAUUUAGUAA	0.208 ± 0.02	0.00459 ± 0.0023	0.00895 ± 0.0035
UCCUCCUACAGGAAGCAUAGUAUUUAGUAA	0.247 ± 0.018	0.00328 ± 0.0023	0.00397 ± 0.0031
UCCUGGUUCAGCUUGCAUAGUAUUUAGUUA	0.23 ± 0.022	0.0108 ± 0.0032	0.0765 ± 0.018
UCCUGGAUAAGCUUGCAUAGUAUUUAGUUA	0.276 ± 0.017	0.0122 ± 0.0029	0.0102 ± 0.004
UCCUCCUACAGCUUGCAUAGUAUUUAGAUA	0.205 ± 0.035	0.00357 ± 0.003	0.00505 ± 0.0025
UCCUGGAACAGCUAGCAUAGUAUUAAGUUA	0.192 ± 0.015	0.00356 ± 0.0025	0.0146 ± 0.0061
UCCUGGAACAGGUAGCAUAGUAUUUAGUUA	0.209 ± 0.016	0.00531 ± 0.0016	0.00892 ± 0.0028
UCCUGGAUGAGCGUGCAUAGUAUUUAGUUA	0.186 ± 0.018	0.0113 ± 0.003	0.0239 ± 0.0062
UCCUGGUACAGCUUGCUUAGUAUUUAGUAA	0.244 ± 0.03	0.00308 ± 0.0025	0.00376 ± 0.0023
